# Test results reported in PubChem BioAssay (NCI).
# Values joined by “and” are separate entries in the source; they are usually repeats but may differ in a detail not shown here. Identical values can stand only once. About 83,000 compounds went through this panel and 20% of them were active in at least one assay; those are over-represented in the sample as a whole.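 Method: cells in 96-well plates; compound added at one concentration; 48 h incubation; percent growth measured; values under 10 scored active.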 Unmarked numbers belong to inactive results. Active and inactive are the calls of the source.
# Tests used:
# Test in all cases: NCI-60 one-dose screen, 48 h (100 = growth as untreated, 0 = no growth, -100 = all killed)
# Conditions in all cases: 10 µM unless noted
# [1] = system: SR leukemia
# [2] = system: RPMI-8226 leukemia
# [3] = system: OVCAR-8 ovarian
# [4] = system: OVCAR-5 ovarian
# [5] = system: OVCAR-4 ovarian
# [6] = system: SK-OV-3 ovarian
# [7] = system: IGROV1 ovarian
# [8] = system: OVCAR-3 ovarian
# [9] = system: HS 578T breast
# [10] = system: NCI/ADR-RES ovarian
# [11] = system: T-47D breast
# [12] = system: BT-549 breast
# [13] = system: MDA-MB-435 melanoma
# [14] = system: SW-620 colon
# [15] = system: MCF7 breast
# [16] = system: HCT-116 colon
# [17] = system: HCC-2998 colon
# [18] = system: KM12 colon
SMILES,growth [1],growth [2],growth [3],growth [4],growth [5],growth [6],growth [7],growth [8],growth [9],growth [10],growth [11],growth [12],growth [13],growth [14],growth [15],growth [16],growth [17],growth [18]
COc1ccccc1/C=C1\COc2ccc(O)c(O)c2C1=O,8.02% (active),-19.3% (active),9.04% (active),28.3%,28.1%,60.3%,6.74% (active),-11.8% (active),10.4%,3.53% (active),11.6%,24.2%,8.84% (active),3.71% (active),14.8%,8.37% (active),69.7%,20.8%
Cc1ccc(-c2nc3nc(-c4ccc(Cl)cc4)nc(N4CCCNCC4)c3o2)cc1,-44.9% (active),-48.7% (active),-58.7% (active),-98.5% (active),-83.5% (active),117%,-83.8% (active),-95.5% (active),-50.8% (active),-66.9% (active),-36.5% (active),99.4%,-81.1% (active),-81.9% (active),-79.4% (active),-75.6% (active),-78.8% (active),-88.7% (active)
CC(C)(C)c1cc(C(C)(C)c2ccccc2)cc(Cc2cc(C(C)(C)c3ccccc3)cc(C(C)(C)C)c2O)c1O,-21.9% (active),91%,97.9%,91.8%,90.2%,105%,96.5%,106%,105%,102%,95.3%,93.1%,115%,104%,94.6%,93.1%,107%,106%
CC(=O)c1c(C)nc(SCC(=O)Nc2ccc(Cl)cc2)n1-c1ccc(Cl)cc1,90.6%,71.1%,89.3%,99.1%,102%,85.9%,97.9%,99.4%,79.4%,89.2%,72.1%,92.1%,89.6%,87.6%,82.9%,67.7%,102%,98.5%
CC(=O)c1nn(-c2ccccc2)/c(=N/N=Cc2cn(-c3ccccc3)nc2-c2cc3ccccc3oc2=O)s1,88.1%,102%,103%,106%,104%,106%,107%,116%,115%,107%,89.1%,105%,103%,104%,91.5%,97.6%,108%,106%
CCCN1C(=O)/C(=c2\sc3n(c2=O)C2C(NN=3)N(CC)C(=O)N2CC)c2ccccc21 (stereo not drawn),17%,21.9%,7.65% (active),27.5%,48.8%,43.7%,16%,12.4%,16.8%,0.109% (active),27.8%,20.8%,-21.2% (active),24.9%,9.94% (active),7.6% (active),15.5%,20%
O=C(c1ccc(Nc2nccc(NCCCNc3ccnc4cc(Cl)ccc34)n2)cc1)N1CCCCC1,-2.26% (active),81%,34%,71.2%,48.4%,66.7%,39.7%,37.7%,84.8%,92.6%,54.3%,64.9%,34.1%,26.3%,23.1%,26.7%,26%,37.5%
COc1ccc(/C=C(\C#N)c2cc3ccccc3[nH]2)cc1,11.4%,14.9%,32%,42.5%,62.4%,47.7%,45.7%,14.1%,22.9%,-6.87% (active),28.3%,40.9%,-32.6% (active),9.82% (active),13.3%,12.5%,39%,20.4%
Nc1nc(N)c2c(n1)NC(c1cccc(Nc3ccnc4cc(C(F)(F)F)ccc34)c1)CC(c1ccc(F)cc1)=N2 (stereo not drawn),-7.72% (active),3.03% (active),63.1%,108%,57.9%,63.1%,50.5%,26.4%,42.1%,70.7%,68.3%,100%,-24.7% (active),26.4%,16.7%,22.4%,54%,30.2%
Cc1nc(-n2[nH]c(=O)ccc2=O)sc1N=Nc1ccccc1,105%,100%,103%,100%,104%,103%,95.5%,114%,95.5%,108%,94%,95.7%,102%,98.1%,94.2%,97.5%,115%,108%
O/N=C(/c1ccccc1)c1ccc2c3c(cccc13)CC2,67% and 66.6%,75.2% and 70.4%,87.7%,97.7% and 95.4%,83.9% and 77.1%,99.3% and 97.4%,97.8% and 98%,99.4% and 93.3%,94.4% and 90.2%,92.8% and 88.6%,85.9% and 93.8%,84.6% and 106%,47.3% and 37.8%,91.2% and 84%,85.8% and 82.6%,83.7% and 92.1%,101% and 97.8%,86.4% and 78.4%
Clc1ccc2c(NCCN3CCN(c4ccnc(N5CCCC5)n4)CC3)ccnc2c1,-12.2% (active),-10.6% (active),36.8%,68.8%,57.8%,90%,47.8%,40.8%,76.4%,49%,2.2% (active),75.8%,15.2%,12.9%,12.3%,4.45% (active),0.613% (active),54.3%
O=c1c(/C=C/c2ccco2)nnc2sc(Nc3ccc(Cl)cc3)nn12,96%,101%,101%,97.1%,90.7%,86.4%,68.8%,106%,91%,102%,88.2%,99.9%,100%,103%,82.5%,99%,96.3%,103%
COc1ccc(/C=C/C(=O)c2cc3c(N)c(C(=O)Nc4ccccc4)sc3nc2C)cc1,23.4%,-13.3% (active),3.29% (active),39.3%,49.3%,33%,31%,-16.6% (active),14.6%,2.9% (active),46.7%,2.86% (active),-23.9% (active),18%,7.19% (active),8.12% (active),11.7%,6.61% (active)
COc1ccc(-c2nn3c(-c4cc(F)c(Cl)cc4Cl)nnc3s2)cc1,13.1%,29.9%,67.5%,59.5%,80%,61.1%,40.6%,27.8%,-20.6% (active),3.63% (active),50.3%,54.3%,3.5% (active),20.8%,18.3%,20.9%,42.1%,46.8%
Cc1ccc(C(=O)Nc2nc3c(s2)CN(Cc2ccccc2)CC3)cn1,64%,77.8%,95.7%,103%,78.7%,89.2%,82.4%,88.1%,98.3%,70.5%,83.8%,94.9%,7.68% (active),69.8%,64%,80.7%,77.9%,49.6%
